10 molecules from PubChem BioAssay (NCATS) can be followed below.

One assay has as its system KB-3-1. As to the kind of experiment: Cytotoxic Profiling of Annotated Libraries Using Quantitative High-Throughput Screening (AID 1296008). For max response: % is set by controls: 0 for no effect and ±100 for the full control effect. Note: nearly all actives have a fitted effect of over 60% in size. The settings on record: Five cell lines viability, CellTiter-Glo ATP luminescence, 48-72 h; max response: hits give low values. The gist of the method: (§1)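 Cells exposed to compounds for 48 or 72 hr at 37 degrees Celsius. Viability read as ATP-coupled luminescence with CellTiter-Glo after 10 min at room temperature.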

Assay [1] relates to CRL-7250. As to the kind of experiment: qHTS assay to identify novel small-molecules to repurpose for Merkel cell carcinoma treatment (AID 1296009). Note: nearly all actives have a fitted effect of over 60% in size. Note: potency is the fitted concentration of half-maximal effect. The settings on record: MCC and control cell lines, CellTiter-Glo viability, 72 h; series mostly up to 44.8 µM. In short, it runs like this: (§2)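 Cells were incubated with compound for 72 hr at 37 degree celsius before CellTiter-Glo addition. Luminescence was normalized with no-cell wells as full cytotoxicity and DMSO as baseline.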
On the technique in general: In qHTS, concentration-response curves come from the screen itself.

Assay [2] deals with HaCat. Briefly: Cytotoxic Profiling of Annotated Libraries Using Quantitative High-Throughput Screening (AID 1296008). For max response: % is set by controls: 0 for no effect and ±100 for the full control effect. Note: nearly all actives have a fitted effect of over 60% in size. The settings on record: Five cell lines viability, CellTiter-Glo ATP luminescence, 48-72 h; max response: hits give low values. The gist of the method:
as §1
(ATP-based viability assays read luminescence as a measure of living cells.)

Assay [3] has as its system NIH3T3. The assay is described as above. Particulars: Five cell lines viability, CellTiter-Glo ATP luminescence, 48-72 h; max response: hits give low values. The gist of the method:
as §1

Assay [4] deals with HACAT. Briefly: qHTS assay to identify novel small-molecules to repurpose for Merkel cell carcinoma treatment (AID 1296009). Note: nearly all actives have a fitted effect of over 60% in size. Note: potency is the fitted concentration of half-maximal effect. The settings on record: MCC and control cell lines, CellTiter-Glo viability, 72 h; at 44.8 µM (top of the series) unless noted. The gist of the method: as §2
The test system of another assay is MCC-13. The assay is described as above. Particulars: MCC and control cell lines, CellTiter-Glo viability, 72 h; series mostly up to 46 µM. The gist of the method: as §2
Another assay relates to MCC-26. The description is as above. The settings on record: MCC and control cell lines, CellTiter-Glo viability, 72 h; series mostly up to 46 µM. In short, it runs like this:
as §2

Another assay has as its system MKL-1. Described as above. Particulars: MCC and control cell lines, CellTiter-Glo viability, 72 h; series mostly up to 46 µM. In short, it runs like this: as §2
A further assay has as its system MKL-2. The assay is described as above. Particulars: MCC and control cell lines, CellTiter-Glo viability, 72 h; series mostly up to 46 µM. The gist of the method: as §2
A further assay concerns UISO. The assay is described as above. The settings on record: MCC and control cell lines, CellTiter-Glo viability, 72 h; series mostly up to 46 µM. The gist of the method: as §2
In the next assay the test system is WaGa. The description is as above. The settings on record: MCC and control cell lines, CellTiter-Glo viability, 72 h; series mostly up to 46 µM. The gist of the method: as §2
In the next assay the test system is C33A. Briefly: Primary qHTS to identify gynecologic anti-cancer compounds using libraries of approved drugs and bioactive compounds (AID 1345084). Note: % is set by controls: 0 for no effect and ±100 for the full control effect; nearly all actives have a fitted effect of over 55% in size. Particulars: Gynecologic cancer cell panel viability, ATPlite luminescence, 48 h; series mostly up to 57.5 µM. The gist of the method:
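48 h compound exposure at 37 C, 5% CO2; five-point qHTS. ATPlite luminescence readout of cell ATP.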

The subject of another assay is TAB109. As to the kind of experiment: qHTS profiling for inhibitors of Plasmodium falciparum proliferation (AID 504749). Note: nearly all actives have a fitted effect of over 60% in size. Note: potency is the fitted concentration of half-maximal effect. Particulars: P. falciparum in erythrocytes, SYBR Green DNA, 72 h; series mostly up to 28.7 µM. In short, it runs like this: (§3)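 Readout was DNA-dye fluorescence from lysed cultures, ex 485/em 535 nm. Parasitized red cells had grown 72 h with compound; data scaled between 0.29 uM artemisinin and DMSO wells and corrected using vehicle-only plates.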

The next assay deals with TAB113. The description is as above. Particulars: P. falciparum in erythrocytes, SYBR Green DNA, 72 h; series mostly up to 28.7 µM. In short, it runs like this: as §3
The test system of another assay is TAB165. The assay is described as above. Particulars: P. falciparum in erythrocytes, SYBR Green DNA, 72 h; series mostly up to 28.7 µM. The gist of the method:
as §3

In assay [5] the test system is CRL-7250. Briefly: Cytotoxic Profiling of Annotated Libraries Using Quantitative High-Throughput Screening (AID 1296008). For max response: % is set by controls: 0 for no effect and ±100 for the full control effect. Note: nearly all actives have a fitted effect of over 60% in size. The settings on record: Five cell lines viability, CellTiter-Glo ATP luminescence, 48-72 h; max response: hits give low values. The gist of the method: as §1
The next assay has as its system W2. As to the kind of experiment: qHTS profiling for inhibitors of Plasmodium falciparum proliferation (AID 504749). Note: nearly all actives have a fitted effect of over 60% in size. Note: potency is the fitted concentration of half-maximal effect. The settings on record: P. falciparum in erythrocytes, SYBR Green DNA, 72 h; series mostly up to 28.7 µM. The gist of the method: as §3
The test system of assay [6] is NIH3T3. Briefly: qHTS assay to identify novel small-molecules to repurpose for Merkel cell carcinoma treatment (AID 1296009). Note: nearly all actives have a fitted effect of over 60% in size. Note: potency is the fitted concentration of half-maximal effect. Particulars: MCC and control cell lines, CellTiter-Glo viability, 72 h; at 44.8 µM (top of the series) unless noted. The gist of the method: as §2
A further assay relates to HEK293. Briefly: Cytotoxic Profiling of Annotated Libraries Using Quantitative High-Throughput Screening (AID 1296008). For max response: % is set by controls: 0 for no effect and ±100 for the full control effect. Note: nearly all actives have a fitted effect of over 60% in size. Particulars: Five cell lines viability, CellTiter-Glo ATP luminescence, 48-72 h; max response: hits give low values. The gist of the method: as §1

Several values for one entry are separate records, joined by “and”; a condition that tells them apart may be missing. Equal entries are not always repeated. Results filed as inconclusive are left out. Values without a mark were called inactive. Activity calls are given as the source filed them. Calls come from the whole dose curve; as a rule, active = well fitted curve in the direction sought with a large enough effect; inconclusive = small, poorly fitted or top-dose-only effect, or another doubt; inactive = no such curve, though single readings can be large; an effect the other way counts as inactive or inconclusive.

Regarding `O=C(O)P(=O)(O)O`, in the assay with KB-3-1, the max response is -7.16%. Further, the molecule was classed as inactive in the assay on CRL-7250 [1].

For the molecule `COC[C@@H](NC(C)=O)C(=O)NCc1ccccc1`, the molecule was classed as inactive in the assay with HaCat [2] and in the assay with HACAT [4]. Moreover, the max response in the assay with KB-3-1 is 8.88%; in the assay with NIH3T3 [3] it was 2.94%. The Potency entry in the assay on MCC-13, in the assay on MCC-26, in the assay on MKL-1, with MKL-2, in the assay with UISO and in the assay with WaGa was “inactive” throughout. Further, the Potency entry in the assay with C33A was “inactive”.

For `O=C1NCN(c2ccccc2)C12CCN(CC1COc3ccccc3O1)CC2` (configuration not stated), the Potency result with TAB109, with TAB113, in the assay on TAB165, in the assay on MCC-13, in the assay on MKL-1 and in the assay with MKL-2 was “inactive” throughout. The Potency result with UISO, with WaGa and in the assay on C33A was “inactive” in each case. The max response with CRL-7250 [5] is -15.4%; in the assay on HaCat [2], 4.17%; with KB-3-1, -9.57%; in the assay with NIH3T3 [3], -1.57%.

Consider `Cc1nc2n(c(=O)c1CCN1CCC(c3noc4cc(F)ccc34)CC1)CCC[C@H]2O`, for which the outcome in the assay on CRL-7250 [1] is “inactive [at 17.4 µM]”.

Consider `CCN(CC)CCN1C(=O)CN=C(c2ccccc2F)c2cc(Cl)ccc21`, for which the Potency entry in the assay with TAB113, in the assay with MCC-13, with MCC-26, in the assay on MKL-1, with MKL-2 and in the assay with UISO was “inactive” throughout. For the same molecule, the Potency entry in the assay on WaGa and in the assay on C33A was “inactive” in each case. In addition, the Potency in the assay with W2 was 4.78 µM (active). The figures for the max response with CRL-7250 [5], in the assay on HaCat [2] and in the assay on KB-3-1 were -7.13%, 0.85% and -5.99%, respectively. Further, the molecule was classed as inactive in the assay with NIH3T3 [3] and with NIH3T3 [6].

Regarding `C[C@]12C/C(=C/O)C(=O)C[C@@H]1CC[C@@H]1[C@@H]2CC[C@@]2(C)[C@H]1CC[C@]2(C)O`, the Potency entry in the assay on TAB109, with TAB113, with TAB165, in the assay with MCC-13, with MCC-26 and in the assay on C33A was “inactive” each time. Besides, the figures for the max response in the assay on HEK293, in the assay with KB-3-1 and in the assay with NIH3T3 [3] were -8.16%, -12.7% and 1.95%, respectively. For the same molecule, the outcome in the assay on HaCat [2] and in the assay on HACAT [4] was inactive.

For `c1ccc(C2CC2)c(OCC2=NCCN2)c1`, the Potency result in the assay with TAB109, in the assay with TAB113, in the assay with TAB165, in the assay on MCC-13, in the assay on MCC-26 and in the assay on MKL-1 was “inactive” in each case. Moreover, the Potency entry with MKL-2, with UISO, with WaGa and in the assay on C33A was “inactive” in each case. Also, the Potency in the assay with W2 is 13.5 µM (active). The max response in the assay on HEK293 is -2.25%; with KB-3-1, 1.77%; in the assay with NIH3T3 [3], -5.7%. For the same molecule, the result with HaCat [2] and in the assay with HACAT [4] was inactive.

Consider `Oc1ccc(Cl)cc1Cc1ccccc1`, for which the Potency is 6.31 µM (active) in the assay on TAB165, 4.78 µM (active) with W2, 21.9 µM (active) in the assay with MKL-2 and 34.7 µM (active) in the assay with UISO. The max response in the assay with CRL-7250 [5] was -21.4%; in the assay on HaCat [2] it was -19.2%; in the assay with KB-3-1, -1.59% and -11.5%; in the assay on NIH3T3 [3], -10.2%. Further, the Potency result in the assay with MCC-13, with MCC-26, in the assay on MKL-1 and in the assay on C33A was “inactive” each time.

Regarding `Cc1[nH]cnc1CN1CCc2c(c3ccccc3n2C)C1=O`, the call with CRL-7250 [1] was inactive.

As to `CC(S)C(=O)NCC(=O)O` (configuration not stated), the molecule was called inactive in the assay on CRL-7250 [1].
